# Laboratory results from the supplement of paper PMC3545927.
# The list shows a part of the results. The true hit rate is not given.
# Biological target: furin, P09958
# Assay: furin cleavage Z-score vs untreated control; higher = more cleavage, active = 3.5 or more, inactive = 1 or less, 8 variable residues between constant flanks
# Outline: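 The cleavage Z-score was derived for purified furin acting on 8-mer peptides held on magnetic beads and fused to a cDNA oligonucleotide. Digests lasted 7.5, 15 or 30 min at 1:10 enzyme:substrate in 50 mM HEPES pH 7.5 with CaCl2 and NaCl. Sequencing counts of released DNA, log-transformed against furin-free reactions, were lowess-adjusted and scaled by median absolute deviation.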
# Sequence of furin, P09958 (P09958 whole entry): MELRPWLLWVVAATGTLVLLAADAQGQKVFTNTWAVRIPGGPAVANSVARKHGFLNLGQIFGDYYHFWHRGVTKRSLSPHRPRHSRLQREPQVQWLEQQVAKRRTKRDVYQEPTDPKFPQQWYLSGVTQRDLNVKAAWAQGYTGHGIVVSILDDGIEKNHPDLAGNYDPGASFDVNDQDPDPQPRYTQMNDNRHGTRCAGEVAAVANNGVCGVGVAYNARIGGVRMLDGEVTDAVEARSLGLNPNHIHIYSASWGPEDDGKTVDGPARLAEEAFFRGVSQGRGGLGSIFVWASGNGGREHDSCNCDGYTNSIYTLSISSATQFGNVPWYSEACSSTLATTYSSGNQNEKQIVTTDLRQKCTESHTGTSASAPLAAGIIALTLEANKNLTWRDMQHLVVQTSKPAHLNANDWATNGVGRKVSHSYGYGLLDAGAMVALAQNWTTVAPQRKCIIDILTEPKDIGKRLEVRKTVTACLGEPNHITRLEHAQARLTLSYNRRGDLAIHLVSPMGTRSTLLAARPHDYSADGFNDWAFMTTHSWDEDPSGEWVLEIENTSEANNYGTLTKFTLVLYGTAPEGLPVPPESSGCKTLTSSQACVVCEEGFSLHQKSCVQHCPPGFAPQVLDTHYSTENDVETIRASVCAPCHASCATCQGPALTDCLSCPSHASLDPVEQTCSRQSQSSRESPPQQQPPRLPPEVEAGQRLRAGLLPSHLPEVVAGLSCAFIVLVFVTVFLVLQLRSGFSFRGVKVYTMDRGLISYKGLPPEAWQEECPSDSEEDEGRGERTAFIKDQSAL
Sequence,furin cleavage Z-score (7.5 min),furin cleavage Z-score (15 min),furin cleavage Z-score (30 min)
CAPVCQDHLEAGNASASA [HC935],-0.428 (inactive),-0.153 (inactive),-0.41 (inactive)
CARDGKLPATAGNASASA [HC285],1.05,2.03,0.856 (inactive)
CATTPCLGSWAGNASASA [HC64],0.626 (inactive),0.544 (inactive),0.646 (inactive)
CAAGYGAGVAAGNASASA [HC1087],1.51,-1.39 (inactive),-0.133 (inactive)
CASMPRERRDAGNASASA [FS-92],10.3 (active),12.9 (active),9.32 (active)
CARRRRSGADAGNASASA [FS-2081],1.69,0.662 (inactive),0.709 (inactive)
CARRRRGLECAGNASASA [FS-2789],6.18 (active),4.95 (active),7.29 (active)
CARRRRERRDAGNASASA [FS-1268],14.1 (active),12.4 (active),10.4 (active)
CARRRRERDDAGNASASA [FS-1922],7.16 (active),10.1 (active),7.38 (active)
CALLCPAGHAAGNASASA [HC745],0.399 (inactive),0.942 (inactive),-0.0279 (inactive)
CAYIEQGMMLAGNASASA [HC1019],-1.18 (inactive),-0.261 (inactive),-0.872 (inactive)
CATTPCSTSWAGNASASA [HC1898],0.261 (inactive),0.66 (inactive),-0.516 (inactive)
CAVVVCSMSYAGNASASA [HC2030],0.0385 (inactive),-1.4 (inactive),0.392 (inactive)
CAMEECHQHLAGNASASA [HC29],0.383 (inactive),1.55,2.41
CAMTTDNLKCAGNASASA [HC1213],-0.575 (inactive),-0.0624 (inactive),0.0584 (inactive)
CASVDRWRRTAGNASASA [FS-95],3.08,4.75 (active),4.05 (active)
CARRRRAVPVAGNASASA [FS-2596],0.0891 (inactive),0.235 (inactive),1.42
CARRRRERRTAGNASASA [FS-375],10.4 (active),11 (active),9 (active)
CARRRRFVPVAGNASASA [FS-2786],2.12,4.63 (active),5.2 (active)
CACSHRERRDAGNASASA [FS-584],6.92 (active),7.04 (active),8.38 (active)
CADWLRQRRTAGNASASA [FS-1317],-0.575 (inactive),1.58,1.74
CARRRRFPFVAGNASASA [FS-1784],0.483 (inactive),0.473 (inactive),1.3
CASSDLYLVTAGNASASA [HC724],-0.584 (inactive),-0.169 (inactive),-0.884 (inactive)
CAGAPTYSWGAGNASASA [HC422],-0.832 (inactive),-0.574 (inactive),-0.69 (inactive)
CAWTPCSAHLAGNASASA [HC2468],-0.238 (inactive),0.336 (inactive),-1.23 (inactive)

Sequence,furin cleavage Z-score (7.5 min),furin cleavage Z-score (15 min),furin cleavage Z-score (30 min)
CAMEECSSHLAGNASASA [HC1737],-0.244 (inactive),0.0684 (inactive),0.567 (inactive)
CASTCCSAHLAGNASASA [HC2520],-0.141 (inactive),0.556 (inactive),-0.184 (inactive)
CARRRRLLQQAGNASASA [FS-3167],-0.397 (inactive),-0.514 (inactive),-0.168 (inactive)
CARRRRFSRTAGNASASA [FS-1482],12.1 (active),11.9 (active),9.62 (active)
CARRRRNVHDAGNASASA [FS-2375],4.94 (active),5.47 (active),4.66 (active)
CARRRREYWQAGNASASA [FS-2077],1.57,2.17,5.41 (active)
CARACRLVHDAGNASASA [FS-2127],-0.975 (inactive),-0.538 (inactive),-0.874 (inactive)
CARRRREAPKAGNASASA [FS-2452],10.9 (active),12.3 (active),8.72 (active)
CAVYEAADAIAGNASASA [HC267],-0.0143 (inactive),-0.395 (inactive),-0.118 (inactive)
CATPMGFSYDAGNASASA [HC1477],-1.01 (inactive),-0.454 (inactive),-1.57 (inactive)
CARRRREGGAAGNASASA [FS-2373],-0.0204 (inactive),0.649 (inactive),0.0983 (inactive)
CARRRRFERAAGNASASA [FS-1566],10.7 (active),10.7 (active),8.07 (active)
CASSVRPAREAGNASASA [FS-197],5.98 (active),7.51 (active),5.17 (active)
CAHPLRPAREAGNASASA [FS-1210],5.83 (active),7.36 (active),6.09 (active)
CAVVCCSASYAGNASASA [HC2043],0.0516 (inactive),0.0797 (inactive),0.0526 (inactive)
CAGLGKVLIDAGNASASA [HC1082],-0.199 (inactive),-0.846 (inactive),-0.271 (inactive)
CAELGRPARDAGNASASA [FS-926],0.0348 (inactive),-0.0349 (inactive),-0.833 (inactive)
CAGLRDLAVAAGNASASA [HC642],1.12,-0.299 (inactive),-1.6 (inactive)
CAGLRRQKRDAGNASASA [FS-1000],12.6 (active),12.8 (active),9.7 (active)
CALEKRSVGCAGNASASA [FS-2391],-0.325 (inactive),-2.06 (inactive),-0.0695 (inactive)
CALEKRQKRDAGNASASA [FS-1639],14.8 (active),13.5 (active),11.4 (active)
CANPARDDRSAGNASASA [FS-946],1.25,0.0847 (inactive),-1.86 (inactive)
CANPARVCRDAGNASASA [FS-278],6.13 (active),5.66 (active),4.1 (active)
CAMSARRARDAGNASASA [FS-463],9.65 (active),10.9 (active),7.88 (active)
